Compound activity: PubChem BioAssay, several laboratories
A selection: hits, their analogues and other compounds. The true share with any hit is near 7%.
AHR activator: human AHR activation | AID 2796 | P35869 | activation, % at 5 µM | 320,000 tested, 2.5% active | AHR-responsive luciferase reporter cells, luminescence; in the data active means activation above about 47%
GRIN3A LBD mod: NR3A (human) ligand-binding domain modulation; Tm shift relative to glycine control, % at 25 µM; NR3A LBD differential scanning fluorimetry, Tm shift; 0% = protein alone, 100% = glycine-bound protein; 340,000 tested, 2.5% active;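 active means melting temperature shift of at least 10% of the positive control shift, at one fixed dose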
KLK7 zymogen act: activators of human kallikrein-7 zymogen; 370,000 tested, 0.9% active; P49862; AID 652039; purified proKLK7, EDANS-DABCYL substrate fluorescence; 100% is mature enzyme control, 0% vehicle; activation, % at 7 µM;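 active means activation above the mean of all tested compounds plus 3 SD, computed per campaign excluding outliers beyond control limits, cut at about 13% in these data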
rCAG RNA binder: r(CAG) repeat RNA binding. inhibition, % at 3 µM. AID 651821. 370,000 tested, 1.3% active. TO-PRO-1 dye displacement fluorescence;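 active means inhibition above the plate cutoff, the mean of all test compounds on that plate plus 3 SD, cut at about 35% in these data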;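 further: higher means more dye released from RNA so lower well fluorescence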
ADAM10 inh: inhibits human ADAM10 | O14672 | recombinant ADAM10, EDANS/DABCYL FRET peptide cleavage, 3 h | inhibition, % at 7 µM | 370,000 tested, 0.62% active | AID 720582;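 active means inhibition above a per-campaign cutoff equal to the mean of compounds falling between control-based bounds plus 3 SD, cut at about 20% in these data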
ADAM17 inh: inhibitors of human ADAM17; recombinant ADAM17, EDANS/DABCYL FRET peptide cleavage; P78536; inhibition, % at 6.95 µM; 370,000 tested, 0.83% active;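 active means inhibition above the mean of compounds lying between control limits plus 3 SD, set per campaign, cut at about 8.5% in these data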
Target sequence (P78536 215-824 limits assumed): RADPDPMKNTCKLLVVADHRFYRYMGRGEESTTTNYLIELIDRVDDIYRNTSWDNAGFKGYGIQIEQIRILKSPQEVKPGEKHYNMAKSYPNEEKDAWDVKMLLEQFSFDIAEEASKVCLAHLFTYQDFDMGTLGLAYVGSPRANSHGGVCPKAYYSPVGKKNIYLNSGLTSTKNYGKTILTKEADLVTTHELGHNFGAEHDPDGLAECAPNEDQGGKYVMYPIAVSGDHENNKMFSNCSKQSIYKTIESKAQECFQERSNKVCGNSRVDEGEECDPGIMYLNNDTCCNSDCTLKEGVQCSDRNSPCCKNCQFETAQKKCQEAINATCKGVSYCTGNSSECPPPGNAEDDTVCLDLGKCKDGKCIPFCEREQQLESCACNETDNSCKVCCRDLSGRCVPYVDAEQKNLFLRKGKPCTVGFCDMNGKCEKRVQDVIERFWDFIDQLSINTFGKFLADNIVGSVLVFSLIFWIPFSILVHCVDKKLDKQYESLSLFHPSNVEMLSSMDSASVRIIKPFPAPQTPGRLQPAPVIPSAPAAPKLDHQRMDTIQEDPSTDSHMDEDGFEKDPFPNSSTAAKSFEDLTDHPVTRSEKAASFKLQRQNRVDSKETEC
Numbers stand for hits; . = inactive; / = no result given.

SMILES | AHR activator | GRIN3A LBD mod | KLK7 zymogen act | rCAG RNA binder | ADAM10 inh | ADAM17 inh
Cc1ccc2nc(SCC(=O)NNC(=O)c3ccccc3)[nH]c2c1 | 52 | . | . | . | . | .
COc1cc(/C=N/NC(=O)c2ccncc2)ccc1OCC(=O)Nc1ccccc1 | . | . | . | . | . | .
CCC(=O)Nc1ccc(/C(C)=N/NC(=O)c2c(Br)c(C)nn2C)cc1 | . | . | . | . | . | .
C/C(=N\NC(=O)c1ccccc1O)c1cccc(NC(=O)c2ccccc2)c1 | 53 | . | . | . | . | .
Oc1ccc2ccccc2c1CNc1ccc(Br)cn1 | . | 24.8 | . | . | . | .
CCOc1ccc(NC(=O)c2cc3ccccc3cc2O)cc1 | . | . | . | . | . | .
Cc1cc(C)n(-c2ccc(C(=O)Nc3ccc(S(=O)(=O)NCc4ccco4)cc3)cc2)n1 | . | 17 | . | . | . | .
C=CCn1c(NS(=O)(=O)c2ccccc2)c(S(=O)(=O)c2ccc(C)cc2)c2nc3ccccc3nc21 | . | 11 | . | . | . | .
O=C(/C=C/c1ccccc1)NCCc1nc2ccccc2[nH]1 | . | . | . | . | . | .
CCOC(=O)c1c(NC(=O)C(C)NCc2ccco2)sc2c1CCC(C)C2 (stereo not drawn) | 51 | . | . | . | . | .
O=C(/C=C/c1ccccc1Cl)Nc1cccnc1 | 51.7 | . | . | . | . | .
Fc1ccc(NC(=S)N/N=C/c2cccc(Br)c2)c(F)c1 | . | 32 | . | . | . | .
CC1=NN(c2ccccc2)C(=O)C1N=Nc1ccccc1 (stereo not drawn) | . | . | . | . | . | .
CCC(C)[C@H](NS(=O)(=O)c1ccc(C)cc1)C(=O)N1CCC(C(=O)N[C@@H](Cc2ccccc2)C(=O)O)CC1 (stereo partly drawn) | . | 13 | . | . | . | .
COc1cc(N/C(N)=N/c2nc(C)cc(C)n2)c(OC)cc1Cl | 54 | . | . | . | . | .
Cc1nc2c(OCCN3C(=O)c4ccccc4C3=O)cccn2c1N(C)C(=O)CCC1CCCC1 | / | / | . | . | . | .
O=C(CS(=O)(=O)c1c[nH]c2ccccc12)NC1CCCCC1 | . | . | . | . | . | .
O=S1(=O)c2ccc(N3CCCC3)cc2Oc2ccccc2CN1Cc1cn(Cc2ccc(F)cc2)nn1 | / | / | . | . | . | .
Cc1ccc(-c2cc(-c3ccccc3)nc(Cl)n2)cc1 | . | . | . | . | . | .
O=S(=O)(c1ccccc1)N1c2cc(Cl)ccc2Oc2nc3ccccc3nc21 | 74 | . | . | . | . | .
COc1ccc(NC(=O)Nc2ccc3oc(C)nc3c2)cc1 | . | 25 | . | . | . | .
O=[N+]([O-])c1ccc(NN=Cc2ccc(O)cc2O)nc1 | / | 27 | . | . | . | .
Cc1cc2oc(=O)cc(CN3CCc4ccccc43)c2cc1Cl | 50.2 | . | . | . | . | .
Cc1ccc2nc(SCC(=O)NC3CCCc4ccccc43)[nH]c2c1 (stereo not drawn) | 59 | . | . | . | . | .
COC(=O)c1cc(NC(=O)NC2CCCCN(Cc3ccc(Cl)cc3)C2=O)cc(C(=O)OC)c1 (stereo not drawn) | / | / | . | . | . | .
SMILES | AHR activator | GRIN3A LBD mod | KLK7 zymogen act | rCAG RNA binder | ADAM10 inh | ADAM17 inh
O=C(CCNC(=O)Cn1ccc2ccccc2c1=O)NCCc1ccc(Cl)cc1 | . | . | . | . | . | .
COc1cc(NC(N)=S)c(OC)cc1Cl | . | . | . | . | . | .
COc1ccc(S(=O)(=O)N2CCN(Cc3ccccc3)CC2)cc1 | . | 11 | . | . | . | .
CN1CCN(NC(=O)/C=C/c2cccc(Cl)c2)CC1 | . | . | . | . | . | .
COC(=O)[C@]12CCCCC=C1N(Cc1ccco1)C(=O)[C@H](CC(=O)NCc1ccccc1)C2 | / | / | . | . | . | .
O=C(CN1CCN(Cc2ccccc2)CC1)N/N=C\c1ccccc1[N+](=O)[O-] | / | / | . | . | . | .
O=C(N/N=C\c1cccs1)c1ccccc1-n1cccc1 | . | . | . | . | . | .
Cc1ccc(C2CC2c2n[nH]c(=S)n2-c2ccc(C)cc2)cc1 (stereo not drawn) | . | . | . | . | . | .
CCCC1CCC2(CCCN2CCOC(=O)Nc2ccc(OC)cc2)CC1 (stereo not drawn) | / | / | / | / | . | .
COCCCNc1c2c3c(cccc3[nH]c1=O)C(=O)c1ccccc1-2 | 70 | . | . | . | . | .
Oc1ccc(C=NNC(=S)Nc2cccnc2)nc1 | / | 11 | . | . | . | .
Brc1ccc2nc(-c3ccc(CN4CCC5(CC4)CNc4ccccc45)cc3)c(-c3ccccc3)nc2c1 | / | / | . | . | . | .
COc1cc(/C=N/NC(=O)c2nnn(-c3nonc3N)c2C(C)C)ccc1O | . | 30.4 | . | . | . | .
COc1ccc(CN2CCC(CNC(=O)NC(C)C)CC2)cc1 | / | / | . | . | . | .
O=S(=O)(c1cccc(NC(=S)N2CCN(c3cccc(Cl)c3)CC2)c1)C(F)F | . | 26 | . | . | . | .
CC(C)(C)n1nc(C2CC2)c(Br)c1NC(=O)c1ccccc1Cl | / | / | . | . | . | .
CC(=O)OCC(=O)Nc1ccc(Br)c(C)c1 | . | . | . | . | . | .
c1ccc(-n2nnnc2NCCc2c[nH]c3ccccc23)cc1 | . | 12 | . | . | . | .
COc1ccc(Cl)cc1C(=O)Nc1cccnc1 | . | . | . | . | . | .
COc1ccc2[nH]c3c(=O)n(CCN4CCOCC4)cnc3c2c1 | . | . | . | . | . | .
O=C(CNS(=O)(=O)c1ccc(Br)s1)N1CCC(N2CCCCC2)CC1 | . | 13 | . | . | . | .
COc1cccc(Nc2nc(-c3ccccc3)nc3ccccc23)c1 | 54 | 37 | . | . | . | .
COC(=O)[C@]12C[C@H](CC(=O)NCc3ccccc3)C(=O)N(Cc3ccc4c(c3)OCO4)C1=C[C@H](C(C)(C)C)O[C@@H]2C | / | / | . | . | . | .
O=C(Cc1ccccc1[N+](=O)[O-])Nc1ccc2c(c1)OCO2 | 61.4 | . | . | . | . | .
O=C(CSc1nc(-c2ccccc2)nc2ccc(F)cc12)Nc1ccc(C(=O)O)cc1 | . | 15.7 | . | . | . | .
O=S(=O)(/C=C/C=C/S(=O)(=O)c1ccccc1)c1ccccc1 | / | 13 | . | . | . | .
C[C@H]1[C@@H](N)CC[C@@]23CCCN2C(=O)CCC[C@@H]13 | / | / | / | / | . | .
Cc1ccc(C(=O)Nc2nnc(S(=O)(=O)Nc3ccccc3C)s2)cc1C | . | . | . | 45 | . | .
CCN(Cc1ccccc1)C(=O)c1cc(-c2ccc(OC)c(OC)c2)nc2ccccc12 | 69 | . | . | . | . | .
